Source: PubChem
IL1B secr inh: inhibitors of inflammasome signaling (IL-1 beta secretion); AID 743279; activity change, % at 57.5 µM; actives 4.7% (n = 360,000); THP-1 LPS/ATP IL-1B secretion, AlphaLISA, 16 h; active compounds read low; in the data active = activity change below about -50%; inconclusive = mostly about -30% to -49%; also: % is scaled to controls: 0 for no effect and ±100 for the full control effect
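Secreted IL-1B measured by AlphaLISA bead assay after 16 h compound exposure of THP-1 cells; compounds (final up to 57.5 uM) added 1 h before LPS (250 ng/mL) and ATP (1.25 mM) stimulation; lower signal means less secretion.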
MCF10A rerep: DNA re-replication induction in MCF 10a cells; MCF 10A DNA re-replication, Hoechst nuclear intensity, 48 h; Potency, µM (doses to about 46.1 µM), inactives show at the top dose activity, positive = re-replication, hits mostly activators; actives 2.9% (n = 350,000); also: potency is read from the fitted curve at half-maximal effect; % of control where 0% means no effect; nearly all actives have a fitted effect of over 50% in size
SW480 rereplic: induces DNA re-replication in SW480 colon adenocarcinoma cells; SW480 DNA re-replication, Hoechst DNA content imaging, 48 h; Potency, µM (highest dose often 46.1 µM), for inactives: top-dose re-replication activation, actives largely listed as activators; actives 1.8% (n = 340,000); also: potency is read from the fitted curve at half-maximal effect; % of control where 0% means no effect; nearly all actives have a fitted effect of over 55% in size
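First, 250 cells per well were seeded. Next, compound or vehicle (23 nL) was pinned in, plates sat 48 hr at 37 C. Finally Hoechst was added for 40 min before fluorescence scanning.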
KB-3-1 tox: KB-3-1 parental cell cytotoxicity | AID 1347075 | Potency, µM (top dose mostly 46.1 µM), actives largely listed as cytotoxic | KB-3-1 viability, CellTiter-Glo ATP luminescence, 72 h | actives 1.4% (n = 400,000); also: potency is read from the fitted curve at half-maximal effect; % is scaled to controls: 0 for no effect and ±100 for the full control effect; nearly all actives have a fitted effect of over 60% in size
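Parental KB-3-1 viability, qHTS format: 72 h compound exposure, 37 °C; CellTiter-Glo; media-only wells and DMSO plates as controls; concentration-effect fits on corrected data.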
KB-V1 cytotox: KB-V1 MDR subline cytotoxicity; KB-V1 MDR cells viability, CellTiter-Glo, 72 h; Potency, µM (top dose mostly 46.1 µM), hits mostly cytotoxic; actives 3.4% (n = 400,000); AID 1347076; also: potency is read from the fitted curve at half-maximal effect; % is scaled to controls: 0 for no effect and ±100 for the full control effect; nearly all actives have a fitted effect of over 60% in size
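KB-V1 MDR subline cells in DMEM (phenol-red free, 10% FBS) exposed to compounds in qHTS concentration series for 72 h at 37 degrees C. Viability read by CellTiter-Glo luminescence; concentration-effect curves fitted after normalization and correction.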
Active calls of the source: *; i = inactive; ? = inconclusive; / = no result shown; ! = not confirmed by another sample. An excerpt weighted towards active compounds, which were near 9.9% of everything screened. Unless noted, calls follow the shape of the dose curve; as a rule, active = well fitted curve in the direction sought with a large enough effect; inconclusive = small, poorly fitted or top-dose-only effect, or another doubt; inactive = no such curve, though single readings can be large; an effect the other way counts as inactive or inconclusive.

SMILES	IL1B secr inh	MCF10A rerep	SW480 rereplic	KB-3-1 tox	KB-V1 cytotox
Cc1ccc2cc(C=C(C#N)C#N)c(Cl)nc2c1	-96.4*	7.31µM*	?	?	?
CCOC(=O)C1(CCOc2ccccc2)CCN(C2Cc3ccccc3C2)CC1	8.4	9.2µM*	17.7%	?	?
CCOCCSc1nc2c(c(-c3cccs3)c1C#N)CC/C2=C/c1cccs1	15.2	?	?	i	i
Cc1c(O)c(=O)ccn1C	9.0	?	-14.4%	i	i
CCON=O	/	-0.5%	0.944µM*	/	/
CCOc1ccc(S(=O)(=O)N2CCC(C(=O)NCc3cccnc3)CC2)cc1Cl	-3.3	1.3%	?	i	i
COc1cc(/C=C2\C[C@H]3[C@@H]4CC=C5C[C@@H](N6CCCC6)CC[C@]5(C)[C@H]4CC[C@]3(C)[C@H]2O)cc(OC)c1OC	-10.2	?	19.5%	i	2.91µM*
NC(Cc1ccc(F)cc1)c1csc(Nc2ncccn2)n1 (stereo not given)	-25.4	/	/	?	?
O=c1oc2ccccc2n1CSC1=NCCS1	-106.8*	?	?	?	?
CN1CCC(N(C)c2ncnc3ccc(Br)cc23)CC1	-18.1	7.9%	3.9%	i	i
COc1ccc2c3c1O[C@H]1C(=O)CC[C@H]4[C@@H](C2)N(C)CC[C@]314	-88.7*	-9.2%	?	i	i
O=C(Cc1n[nH]c(=O)c2ccccc12)OCc1c(Cl)cccc1Cl	12.0	?	-118.8%	?	?
Cc1ccsc1/C=C1\C(=O)NC(=S)N(C)C1=O	-94.0*	29.6%	?	i	i
Clc1ccc(C(c2ccc(Cl)cc2)C(Cl)(Cl)Cl)cc1	/	?	-0.4%	/	/
CSC1=NC(C)(C)CC2(C)Nc3ccccc3N12 (stereo not given)	?	-4.9%	-187.1%	i	i
CCc1ccc(NC(=O)c2cccn(Cc3cccc([N+](=O)[O-])c3)c2=O)cc1	/	/	/	?	i
C#CCOC(C(=O)OCCN(C)C)(c1ccccc1)c1ccccc1	/	7.2%	5.1%	/	/
CCc1ccc(-c2nn(Cc3ccccc3)cc2C=O)cc1	-59.2*	0.3%	4.61µM*	i	i
COc1ccc(-n2nnnc2C(c2cccs2)N2CCC3(CC2)C(=O)NCN3c2ccccc2)cc1 (stereo not given)	-56.6*	/	/	i	?
Cc1ccc(/C=C/C(=O)C2C(=O)c3ccccc3C2=O)cc1	12.0	?	-7.0%	?	i
CN1CCN(c2ccccc2N)CC1	0.0	?	-5.6%	i	i
O=[N+]([O-])c1ccc(N2CCNCC2)c(Cl)c1	-14.1	7.31µM*	-3.9%	i	?
CCN(Cc1ccccc1)C(=O)Cn1c(=O)oc2ccccc21	7.7	-54.9%	-1.0%	i	i
Oc1ccc2c3c1O[C@H]1c4oc5ccccc5c4C[C@@]4(O)[C@@H](C2)N(CC2CC2)CC[C@]314	-64.8*	22.5%	10.7%	i	?
Cc1ccc(-c2cc(-c3ccc(C)cc3)[n+](-c3ccc(C(=O)O)cc3)c(-c3ccc(C)cc3)c2)cc1	-9.3	?	1.4%	i	i
SMILES	IL1B secr inh	MCF10A rerep	SW480 rereplic	KB-3-1 tox	KB-V1 cytotox
CN1c2ccccc2C(NCCCCCCC(=O)O)c2ccc(Cl)cc2S1(=O)=O (stereo not given)	/	0.3%	2.0%	/	/
CC(=O)c1ccc(NC(=O)c2sc3nc4c(cc3c2N)N2CCC4CC2)cc1	/	/	/	?	23.1µM*
CCCc1cc(=O)oc2c3c(cc(OCC(=O)N4CCC[C@H]4C(=O)O)c12)OC(C)(C)CC3	-6.4	-25.8%	-4.2%	i	i
CCOC(=O)N1CCC(NC(=O)CCc2nc(C3=CCN(C)CC3)no2)CC1	-62.6*!	-1.3%	1.3%	i	i
CCCCn1c(=O)c(C(=O)Nc2ccccc2)c(O)c2ccccc21	17.5	-1.6%	0.9%	i	13µM*
NC(=Nc1ccccc1)NN=Cc1c[nH]c2ccccc12	-109.5*	88.4%	6.51µM*	?	2.59µM*
CCOC(=O)C1(CCOc2ccccc2)CCN(Cc2cccc(O)c2)CC1	-85.8*	13.2%	3.4%	i	i
CS(=O)(=O)NCc1nnc2n1-c1ccc(Cl)cc1C(c1ccccc1)=NC2	15.9	-4.3%	-3.2%	i	i
[Hg+][c]1ccccc1	/	51.1%	10.6µM*	?	?
Cn1c(O)c(/C=N/Nc2ccccc2)c(=O)n(C)c1=O	-13.9	6.51µM*	-17.9%	i	i
c1ccc(CNC2CCCCCCC2)cc1 (tested in a mixture with another compound)	-73.7*	2.6%	-1.2%	i	23.1µM*
NNc1ccccc1	/	0.5%	0.0%	/	/
Cc1ccc(-c2cc(C(F)F)n3ncc(C(=O)N4CCc5ccccc5C4)c3n2)cc1	-0.4	?	18.4µM*	i	?
CCCCCn1c(=O)c(C(=O)NCc2ccco2)c(O)c2ccccc21	88.7	11.8%	1.0%	i	20.6µM*
COC(=O)Nc1nc2ccccc2[nH]1	12.2	?	?	10.3µM*	3.66µM*
